# Source: PubChem
# PfHsp40 yeast = restores yeast growth despite PfHsp40 toxicity; S. cerevisiae expressing PfHsp40, growth rescue, ATP luminescence; growth rescue, % at 12.5 µM; hit rate 0.68% among 340,000; AID 504582; in the data active means growth rescue above about 28%, passing the limit was not always enough;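 further: yeast W303a lacking pdr1 and pdr3 grown in galactose medium; growth measured after three days at 30 °C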
# ugtP null kill = growth inhibition of S. aureus ugtP deletion strain; S. aureus RN4220 ugtP deletion, OD600 growth, 16 h; hit rate 0.54% among 330,000; growth inhibition, % (test concentration not listed); in the data active means growth inhibition above about 68%;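 further: plate controls were untreated wells for no effect and antibiotic for full effect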
# Sa RN4220 lethal = kills Staphylococcus aureus RN4220; S. aureus RN4220 growth, OD600, 16 h; inhibition, % (concentration not given with the values); hit rate 0.33% among 330,000; in the data active means inhibition above about 85%;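 further: plate controls were untreated cells for no effect and reference antibiotic for full effect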
# BJeLR viability = BJeLR cell viability loss. hit rate 0.17% among 300,000. BJeLR (HRASV12) viability, CellTiter-Glo ATP luminescence, 48 h. inhibition, % (no concentration beside the values). AID 1554; in the data active means inhibition above about 50%
# CCHF vOTU inh-1 = blocks the CCHF virus ovarian tumor domain protease; CCHFV vOTU protease, Pep-AMC fluorescence; hit rate 0.55% among 370,000; inhibition, % at 11.5 µM; further: 0% = vehicle wells with enzyme and 100% = no enzyme wells
# CCHF vOTU inh-2 = CCHFV vOTU protease inhibition, confirmation; hit rate 17% among 1,900; shares compounds with CCHF vOTU inh-1; AID 686976; Recombinant CCHFV vOTU, Pep-AMC fluorescence; inhibition, % at 11.5 µM
# The depositor's hits bear a star; nt = no result shown. In the library only some 1.6% were active in any assay of this set; here they are far more common. Unless noted, no stated cut-off is given here; in the data, active means inhibition above about 30%; inactive means the rest.
SMILES,PfHsp40 yeast,ugtP null kill,Sa RN4220 lethal,BJeLR viability,CCHF vOTU inh-1,CCHF vOTU inh-2
O=C(Nc1ccc(Cl)cc1)NC1CCCC1Cc1ccco1 (stereo not drawn),0,-11,-3,-3,nt,nt
CC(C)OC(=O)CSc1nc2cccnc2n1-c1ccc(F)cc1,-1,12,3,2,31*,-9
COc1cc(/C=N/NC(=O)c2cc[n+]([O-])cc2)ccc1O,0,nt,nt,-11,30*,-11
O=C1OCCN1C(=O)[C@H]1[C@H](c2ccc([N+](=O)[O-])cc2)C(c2ccc(F)cc2)=NN1c1ccccc1,0,-2,-11,nt,12,nt
CCOC(=O)NN=Cc1ccc(OC(=O)c2ccco2)cc1,nt,1,5,nt,nt,nt
COC(=O)c1ccc(-c2c(-c3ccccc3)ncc3cc(F)ccc23)cc1,1,-14,2,nt,7,nt
COC(=O)C1CN(Cc2ccc(F)cc2)CCS(=O)(=O)N1Cc1cn(Cc2ccc(F)cc2)nn1 (stereo not drawn),nt,nt,nt,nt,30*,-10
CCOc1cc(C=NNC(=O)c2ccccc2-n2cccc2)ccc1O,nt,5,4,nt,nt,nt
Nc1nc(NCc2ccco2)nc(N2CCCC2)c1[N+](=O)[O-],0,-9,8,12,15,nt
Cc1ccc(O)c(N=CC2=C(O)c3ccccc3C2=O)c1,-1,2,14,-12,31*,10
Cc1c(C=O)c(=O)n(-c2ccccc2)n1-c1ccccc1,-1,8,-5,0,32*,-19
O=C(c1ccc2nc(-c3ccco3)c(-c3ccco3)nc2c1)N1CCN(c2ncccn2)CC1,1,0,-1,-4,32*,50*
CC1=C(C(=O)O)N2C(=O)C(NC(=O)c3nn(C)cc3Cl)C2SC1 (stereo not drawn),-2,7,4,-1,2,nt
O=C(c1ccc(Br)o1)N1CCC(c2nc3ccccc3[nH]2)CC1,0,-1,1,0,34*,-27
COC(=O)CSc1[nH]c2ccc(Br)cc2c1[N+](=O)[O-],1,-1,7,5,33*,1
COc1ccc2c(c1)C1C(CO2)C(c2ccccc2)[C@]2(C)C(=O)Nc3ccc(Cl)cc3C(=O)N12 (stereo partly drawn),nt,-1,-21,nt,nt,nt
O=C(CCNC(=O)c1ccc(Br)cc1)NC1CCCCCC1,1,12,5,nt,37*,-3
C#CCOCCOCCOCCNc1nc(N2CCOCC2)nc(N2CCN(C(=O)C(Cc3ccc(O)cc3)n3cc(CCO)nn3)CC2)n1 (stereo not drawn),nt,-4,6,nt,nt,nt
CNc1ccc2nc3ccccc3[n+](C)c2c1,-1,nt,nt,21,102*,79*
Cc1cc(NS(=O)(=O)c2ccc(C(C)C)cc2)no1,-1,5,7,5,16,nt
Nn1cnnc1N/N=C/c1ccc(Cl)c([N+](=O)[O-])c1,0,nt,nt,-1,99*,10
COC(=O)[C@]12C[C@H](CC(=O)NCc3cccc(C(F)(F)F)c3)C(=O)N(Cc3ccc4c(c3)OCO4)C1=C[C@H](C(C)(C)C)O[C@@H]2C,nt,nt,nt,nt,34*,11
CCCn1c(N=Cc2ccccc2O)nc2ccccc21,nt,-11,4,nt,nt,nt
CCOc1ccc(NC2=CC(=O)C(=O)c3ccccc32)cc1,12,nt,nt,nt,91*,45*
O=c1oc(-c2ccccc2)cc2ccccc12,nt,nt,nt,nt,-14,nt
SMILES,PfHsp40 yeast,ugtP null kill,Sa RN4220 lethal,BJeLR viability,CCHF vOTU inh-1,CCHF vOTU inh-2
CC(C)C(=O)NC(=O)C1CCCN1C(=O)C=Cc1ccccc1 (stereo not drawn),nt,4,4,nt,nt,nt
CC(C)CNC(=O)c1c(N)n(Cc2ccc3c(c2)OCO3)c2nc3ccccc3nc12,0,-10,0,-8,-10,nt
COc1ccc(N(C)S(=O)(=O)c2cccc(C(=O)Nc3nc(C)c(C(C)=O)s3)c2)cc1,1,4,3,nt,35*,0
COc1ccccc1NS(=O)(=O)c1cccc(-n2c(O)c(C=Nc3ccccc3C(=O)O)c3ccccc3c2=O)c1,2,27,26,0,38*,37*
NC(=O)CC(NC(=O)Cc1ccc(Br)cc1)c1ccc(NCCN2CCCC2)c([N+](=O)[O-])c1 (stereo not drawn),-1,0,-1,2,34*,-14
COc1ccc2noc3c2c1C(=O)c1ccccc1-3,0,nt,nt,14,64*,104*
Fc1ccc(/C=N/Nc2nn[nH]n2)cc1,-1,nt,nt,0,-1,nt
Cc1ccc(C)c(S(=O)(=O)/N=C2\C=C(NS(=O)(=O)c3ccccc3)C(=O)c3ccccc32)c1,-1,nt,nt,-4,30*,25
CCC1(C)Cc2ccccc2C(=CC(=O)N2CCCCC2)N1 (stereo not drawn),nt,0,4,nt,nt,nt
O=C(C1=C(O)C(=O)N(CCN2CCOCC2)C1c1ccccn1)c1cccs1 (stereo not drawn),0,7,6,7,31*,-10
CC(=O)Nc1c([N+](=O)[O-])cc2c3c(cccc13)CC2,nt,nt,nt,nt,33*,-16
O=C1OC(Nc2cc(Br)cc3cccnc23)c2ccccc21 (stereo not drawn),3,-9,34,4,111*,100*
CN(C)N1C(N)=C(C#N)C(c2ccc(F)cc2)C2=C1CC(C)(C)CC2=O (stereo not drawn),0,7,-2,3,30*,-19
O=C1NCCCc2c1oc1ccc(O)cc21,0,6,2,-2,11,nt
Cc1nc2cc(NC(=O)N3CCN(c4ccccn4)CC3)ccc2o1,1,2,-4,1,-9,nt
CCO/C=C1/C(=O)N(C)C(=O)c2cc(OC)ccc21,-1,11,0,4,78*,77*
CCCCn1c(N)c(N(CC(C)C)C(=O)c2cccs2)c(=O)[nH]c1=O,0,9,1,-26,39*,-13
N#CCCN(CCC#N)C(=O)c1ccc(Cl)cc1,0,6,4,-18,36*,-12
Cc1ccc(F)c(S(=O)(=O)NC(=O)C2(C)CCN2C(=O)C2(c3ccc(Cl)cc3)CC2)c1 (stereo not drawn),nt,nt,nt,nt,30*,-9
Cc1ccc([C@H]2C(C(=O)O)=CC[C@@H](c3ccc(Cl)cc3)N2S(=O)(=O)c2ccc(C)cc2)cc1,46*,7,15,nt,33*,0
CN1CCCC1CCNC(=O)c1c(-c2ccsc2)sc2ccccc12 (stereo not drawn),nt,-1,2,nt,nt,nt
C=CCCC(Cc1ccc(F)cc1)C(=O)OCC(C)NC(=O)C(CC=C)CC(=O)N(CCO)Cc1ccccc1 (stereo not drawn),nt,6,1,nt,nt,nt
Cc1[nH]oc(=O)c1N=Nc1c(Cl)cccc1Cl,20,0,11,-14,36*,-4
CC1C/C(=C/c2cccn2C)C(=O)/C(=C/c2cccn2C)C1 (stereo not drawn),2,6,6,7,-7,nt
O=C(Oc1ccc2[nH]cc(CCN3C(=O)c4ccccc4C3=O)c2c1)c1ccco1,1,4,13,-5,36*,-24
Cc1ccc(S(=O)(=O)N=C(c2ccccc2)N(C)S(=O)(=O)c2ccccc2)cc1,nt,3,8,nt,nt,nt
CCOc1ccc2ccccc2c1C=NNC(=O)CNC(=O)c1ccccc1F,nt,13,5,nt,nt,nt
COc1ccc(C=NNC(=O)c2ccccc2NS(=O)(=O)c2cccs2)cc1O,-1,3,10,nt,10,nt
CC(C)Sc1nnc(SCC(=O)N(C)C2CCS(=O)(=O)C2)s1 (stereo not drawn),0,0,6,nt,-1,nt
